These results are taken from PubChem BioAssay (EPA / NIEHS).

Values joined by “and” are separate entries in the source; they are usually repeats but may differ in a detail not shown here. Equal entries are not always repeated. Active and inactive are the calls of the source. The calls were made as follows: active = hit-call score of the fitted dose curve at least 0.9, where 1 is the maximum; inactive = score below 0.9.

Read-out in test [1]: Monocyte Chemoattractant Protein-1 (MCP1), CCL2 (gene 6347)
Put plainly: BSK_3C_MCP1: BioMAP Diversity Plus: 3C Assay for Monocyte Chemoattractant Protein-1 (MCP1) Biomarker Activity (AID 2283017). The following applies: primary human endothelial cells (HUVEC); actives raise or lower the signal. The method, boiled down: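 Primary human umbilical vein endothelial cells (3C system) were exposed to test chemical for 24 h, after which MCP-1 was quantified by ELISA. Activity was fitted bidirectionally against DMSO as negative control and baseline.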

Read-out in test [2]: Human Leukocyte Antigen - DR isotype (HLADR), HLA-DRA (gene 3122)
Put plainly: BSK_3C_HLADR: BioMAP Diversity Plus: 3C Assay for Human Leukocyte Antigen - DR isotype (HLADR) Biomarker Activity (AID 2283019).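 As to outcome: ELISA of cell-surface HLA-DR on HUVEC 24 h after dosing.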 As to conditions: primary human endothelial cells (HUVEC); actives raise or lower the signal. Put shortly:
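Primary human umbilical vein endothelial cells (3C system) were dosed with compound and cell-surface HLA-DR was quantified by ELISA at 24 h. Activity was fitted bidirectionally against DMSO as negative control and baseline.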

Read-out in test [3]: Interleukin-8 (IL8), CXCL8 (gene 3576)
Put plainly: BSK_3C_IL8: BioMAP Diversity Plus: 3C Assay for Interleukin-8 (IL8) Biomarker Activity (AID 2283020). The following applies: primary human endothelial cells (HUVEC); actives raise or lower the signal. The method, boiled down:
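HUVEC, 3C stimulation; 24 h compound exposure; IL-8 read by ELISA; gain or loss of signal fitted relative to DMSO control.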

A short description of test [4]: BSK_3C_SRB: Viability Assessment in the BioMAP Diversity Plus: 3C Assay (AID 2283023).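 Also: fitted both ways against DMSO so a hit may be signal rise or drop.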 As to conditions: primary human endothelial cells (HUVEC). Put shortly:
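Primary human umbilical vein endothelial cells in the 3C system were read 24 h after compound dosing. Total protein was stained with 0.1% sulforhodamine B after 10% TCA fixation and read at 560 nm, with bidirectional fitting against DMSO as baseline.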

Read-out in test [5]: Matrix Metallopeptidase 1 (MMP1), MMP1 (gene 4312)
As to the kind of experiment: BSK_BE3C_MMP1: BioMAP Diversity Plus: BE3C Assay for Matrix Metallopeptidase 1 (MMP1) Biomarker Activity (AID 2283024). As to conditions: primary human bronchial epithelial cells; actives raise or lower the signal. Put shortly:
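ELISA read-out of MMP1 in human lung bronchial epithelial primary cultures, 24 h post-dose; bidirectional curve fit vs DMSO baseline, gain or loss of signal scored.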

Read-out in test [6]: Pselectin, SELP (gene 6403)
Put plainly: BSK_4H_Pselectin: BioMAP Diversity Plus: 4H Assay for Pselectin Biomarker Activity (AID 2283026). As to conditions: primary human endothelial cells (HUVEC); actives raise or lower the signal. Put shortly:
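HUVEC, 24 h chemical exposure; P-selectin read by ELISA. Bidirectional curve fit vs DMSO baseline; gain or loss of signal scored.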

Test [7] is described as follows: BSK_4H_SRB: Viability Assessment in the BioMAP Diversity Plus: 4H Assay (AID 2283027).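 Also: cells exposed to compound for 24 h before staining.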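 As to AC50: curves fitted both ways versus DMSO so AC50 may be loss or gain.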 The following applies: primary human endothelial cells (HUVEC). Put shortly:
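Cytotoxicity read-out in primary human endothelial cells: after 24 h compound exposure, cells were TCA-fixed (10%), stained with 0.1% SRB and absorbance taken at 560 nm. Values fitted in both directions relative to DMSO.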

Test [8] in a line: BSK_BE3C_SRB: Viability Assessment in the BioMAP Diversity Plus: BE3C Assay (AID 2283028).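 As to AC50: fitted both ways so AC50 may mark signal gain or loss versus DMSO.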 As to conditions: primary human bronchial epithelial cells. Put shortly:
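Human primary bronchial epithelial cells were exposed to test chemicals for 24 h. Total protein in parallel cultures was then measured by staining with 0.1% sulforhodamine B after 10% TCA fixation, with absorbance read at 560 nm. Activity was fitted bidirectionally against DMSO.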

Read-out in test [9]: Thrombomodulin, THBD (gene 7056)
As to the kind of experiment: BSK_3C_Thrombomodulin: BioMAP Diversity Plus: 3C Assay for Thrombomodulin Biomarker Activity (AID 2283029). The following applies: primary human endothelial cells (HUVEC); actives raise or lower the signal. Put shortly: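 HUVEC, 3C conditions; compound 24 h; thrombomodulin by ELISA; bidirectional curve fit vs DMSO baseline; parallel SRB total-protein staining for cytotoxicity.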

Read-out in test [10]: Vascular endothelial growth factor receptor 2 (Homo sapiens) (UniProt P35968)
As to the kind of experiment: BSK_4H_VEGFRII: BioMAP Diversity Plus: 4H Assay for Vascular endothelial growth factor receptor 2 (VEGFR2) Biomarker Activity (AID 2283031).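 As to AC50: cell-surface VEGFR2 protein level quantified by ELISA.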 The following applies: primary human endothelial cells (HUVEC); actives raise or lower the signal. Put shortly:
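Primary human umbilical vein endothelial cells in the BioMAP 4H system were dosed with test chemical, and 24 h later VEGFRII was measured by ELISA. Activity was fitted bidirectionally against DMSO as negative control and baseline.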

Read-out in test [11]: Vascular cell adhesion molecule 1 (VCAM1), VCAM1 (gene 7412)
Put plainly: BSK_4H_VCAM1: BioMAP Diversity Plus: 4H Assay for Vascular cell adhesion molecule 1 (VCAM1) Biomarker Activity (AID 2283033).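 As to outcome: cell-surface VCAM-1 protein measured by ELISA.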 As to conditions: primary human endothelial cells (HUVEC); actives raise or lower the signal. The method, boiled down:
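HUVEC, 24 h post-dose; VCAM-1 by ELISA. Bidirectional curve fit vs DMSO baseline. Parallel SRB total-protein stain (0.1% SRB after 10% TCA fixation, 560 nm) for cytotoxicity.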

Read-out in test [12]: Interferon-gamma inducible Protein 10 (IP10), CXCL10 (gene 3627)
As to the kind of experiment: BSK_BE3C_IP10: BioMAP Diversity Plus: BE3C Assay for Interferon-gamma inducible Protein 10 (IP10) Biomarker Activity (AID 2283034). The following applies: primary human bronchial epithelial cells; actives raise or lower the signal. The method, boiled down: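 ELISA readout of IP-10 in BE3C system: primary human bronchial epithelial cells, 24 h post-dosing; bidirectional curve fit vs DMSO baseline.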

Read-out in test [13]: Interleukin-6 (IL6), IL6 (gene 3569)
As to the kind of experiment: BSK_CASM3C_IL6: BioMAP Diversity Plus: CASM3C Assay for Interleukin-6 (IL6) Biomarker Activity for (AID 2283040). The following applies: primary human coronary artery smooth muscle cells; actives raise or lower the signal.

Read-out in test [14]: Interleukin-8 (IL8), CXCL8 (gene 3576)
Put plainly: BSK_CASM3C_IL8: BioMAP Diversity Plus: CASM3C Assay for Interleukin-8 (IL8) Biomarker Activity (AID 2283042).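 Also: IL-8 protein level quantified by ELISA.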 The following applies: primary human coronary artery smooth muscle cells; actives raise or lower the signal.

Read-out in test [15]: Human Leukocyte Antigen - DR isotype (HLADR), HLA-DRA (gene 3122)
As to the kind of experiment: BSK_CASM3C_HLADR: BioMAP Diversity Plus: CASM3C Assay for Human Leukocyte Antigen - DR isotype (HLADR) Biomarker Activity (AID 2283043).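 Also: cell-surface HLA-DR protein level quantified by ELISA.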 As to conditions: primary human coronary artery smooth muscle cells; actives raise or lower the signal.

Read-out in test [16]: Macrophage colony-stimulating factor (MCSF), CSF1 (gene 1435)
As to the kind of experiment: BSK_CASM3C_MCSF: BioMAP Diversity Plus: CASM3C Assay for Macrophage colony-stimulating factor (MCSF) Biomarker Activity (AID 2283044).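 Also: M-CSF protein amount quantified by ELISA after 24 h exposure.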 The following applies: primary human coronary artery smooth muscle cells; actives raise or lower the signal.

Read-out in test [17]: Low-density lipoprotein receptor (LDLR), LDLR (gene 3949)
Put plainly: BSK_CASM3C_LDLR: BioMAP Diversity Plus: CASM3C Assay for Low-density lipoprotein receptor (LDLR) Biomarker Activity (AID 2283045).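 Also: LDLR protein level on the cell surface quantified by ELISA.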 The following applies: primary human coronary artery smooth muscle cells; actives raise or lower the signal.

Read-out in test [18]: Monocyte Chemoattractant Protein-1 (MCP1), CCL2 (gene 6347)
Put plainly: BSK_CASM3C_MCP1: BioMAP Diversity Plus: CASM3C Assay for Monocyte Chemoattractant Protein-1 (MCP1) Biomarker Activity (AID 2283046).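 Also: MCP-1 level quantified by ELISA 24 h after dosing.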 The following applies: primary human coronary artery smooth muscle cells; actives raise or lower the signal.

Test [19] can be described thus: BSK_CASM3C_Proliferation: Cell Proliferation Assessment in the BioMAP Diversity Plus: CASM3C Assay (AID 2283047).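 Also: sulforhodamine B total protein stain as relative cell number at 560 nm; sub-confluent cells exposed 48 h before staining; fitted both ways against DMSO so gain or loss of cell number.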 As to conditions: primary human coronary artery smooth muscle cells.
Read-out in test [20]: Monokine induced gamma interferon (MIG), CXCL9 (gene 4283)
As to the kind of experiment: BSK_CASM3C_MIG: BioMAP Diversity Plus: CASM3C Assay for Monokine induced gamma interferon (MIG) Biomarker Activity (AID 2283048).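 Also: MIG protein level measured by ELISA.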 The following applies: primary human coronary artery smooth muscle cells; actives raise or lower the signal.

Take `N#CCCCCC#N`: the result in test [1], in [2], in [3], in [4], in test [5] and in test [6] was inactive. Also, the outcome in test [7], in test [8], in [9], in test [10], in test [11] and in [12] was inactive. The result in [13], in [14], in [15], in test [16], in test [17] and in test [18] was inactive. For the same compound, the result in test [19] and in test [20] was inactive.
For the compound `Oc1ccc(C2(c3ccc(O)cc3)c3ccccc3-c3ccccc32)cc1`, the AC50 is 13.2 µM (active) and 12 µM (active) in test [1]; 9.06 µM (active) and 7.06 µM (active) in test [2]; 17.2 µM (active) and 20 µM (active) in [3]; 6.97 µM (active) and 8.38 µM (active) in test [4]; 3.01 µM (active) and 5.41 µM (active) in test [6]; 11.9 µM (active) in [7]. Besides, the AC50 in [8] is 5.04 µM (active) and 5.03 µM (active); in test [9], 5.01 µM (active) and 11.3 µM (active); in test [10], 33.9 µM (active) and 35.7 µM (active); in [11], 6.91 µM (active) and 7.37 µM (active); in test [12], 5.4 µM (active) and 3.97 µM (active); in test [13] it was 9.02 µM (active) and 4.73 µM (active). For the same compound, the AC50 in test [14] was 27 µM (active) and 24.3 µM (active); in [15], 3.97 µM (active) and 2.88 µM (active); in [16], 11.1 µM (active) and 20 µM (active); in test [17], 29.5 µM (active) and 28.9 µM (active); in test [18], 20 µM (active); in [19], 32.4 µM (active) and 32.9 µM (active). Moreover, the AC50 in test [20] was 914 nM (active) and 799 nM (active). The result in [5] was inactive.
For `O=[N+]([O-])C=Cc1ccccc1`, the AC50 in test [1] was 7.71 µM (active); in test [2] it was 2.15 µM (active); in test [3], 10 µM (active); in test [4], 9.73 µM (active); in [5], 11.3 µM (active); in test [6], 5.78 µM (active). The AC50 in test [7] is 5.27 µM (active); in [8], 24.3 µM (active); in test [11] it was 11.5 µM (active); in test [12], 2.48 µM (active); in test [13] it was 31.3 µM (active); in [14] it was 20 µM (active). Moreover, the AC50 in [15] is 12.1 µM (active); in test [16], 20 µM (active); in test [17] it was 25.7 µM (active); in test [18], 27.6 µM (active); in test [19], 10.9 µM (active); in test [20], 27.1 µM (active). For the same compound, the outcome in test [9] and in [10] was inactive.
`CC(C)(c1cc(Cl)c(O)c(Cl)c1)c1cc(Cl)c(O)c(Cl)c1`: the AC50 in test [1] is 12.3 µM (active); in test [2], 10.2 µM (active); in [3], 20 µM (active); in test [4], 9.54 µM (active); in test [5], 9.58 µM (active); in test [6], 27.8 µM (active). For the same compound, the AC50 was 29 µM (active) in [7]; 6.38 µM (active) in test [8]; 20 µM (active) in test [9]; 6.9 µM (active) in [10]; 30.1 µM (active) in test [11]; 7.58 µM (active) in test [12]. The AC50 was 36.4 µM (active) in test [13]; 27.9 µM (active) in test [15]; 20 µM (active) in test [16]; 32.6 µM (active) in test [18]; 32.6 µM (active) in [19]; 32.9 µM (active) in [20]. The result in test [14] was inactive.
As to `C=CCN(CC=C)C(=O)C(Cl)Cl`, the result in [1], in test [2], in test [3], in test [4], in [5] and in [6] was inactive. Also, the result in test [7], in test [8], in test [9], in test [10], in test [11] and in [12] was inactive. The result in test [13], in [14], in test [15], in test [16], in test [17] and in test [18] was inactive. Besides, the result in test [19] and in test [20] was inactive.
As to `CCc1cc(C)cc(CC)c1-c1c(OC(=O)C(C)(C)C)n2n(c1=O)CCOCC2`, the result in test [1], in [4], in test [5], in test [6], in test [7] and in test [8] was inactive. For the same compound, the outcome in test [9], in test [10], in test [12], in test [13], in [14] and in test [18] was inactive. The result in test [20] was inactive. Moreover, the AC50 was 24.7 µM (active) in test [2]; 0.0209 µM (active) in test [3]; 9.41 µM (active) in [11]; 3.97 µM (active) in [15]; 0.975 µM (active) in test [16]; 2.79 µM (active) in test [17]. Moreover, in test [19], the AC50 is 20 µM (active).
For the compound `Clc1ccc(-c2ccccc2)cc1`, the outcome in test [1], in test [2], in test [3], in test [5], in [8] and in test [9] was inactive. Moreover, the result in test [10], in test [12], in [13], in test [14], in [15] and in [16] was inactive. The outcome in [17], in [18], in test [19] and in test [20] was inactive. The AC50 in test [4] was 30.9 µM (active); in test [6], 28.2 µM (active); in test [7], 35.3 µM (active); in test [11], 32.9 µM (active).
